The text below walks through data of PubChem BioAssay (EPA / NIEHS).

A short description of assay [1]: ATG_PBREM_CIS: Attagene CIS-FACTORIAL HepG2 Assay for human Phenobarbital-responsive Enhancer Module (PBREM) (AID 2282955). To be noted: HepG2 PBREM cis-reporter, Attagene multiplexed transcription; actives raise or lower the signal. A digest of the protocol:
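HepG2 cells transiently transfected with multiple cis-regulated reporter units measure endogenous transcription factor activity; 24 h compound exposure. Reporter mRNA quantified by RT-PCR, fluorescent labelling, HpaI digestion and capillary electrophoresis; bidirectional fit versus DMSO.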

Assay [2] deals with Paired box protein Pax-6 (Homo sapiens) (UniProt P26367). Nature of the assay: ATG_Pax6_CIS: Attagene CIS-FACTORIAL HepG2 Assay for human Paired Box 6 (PAX6) (AID 2282956). To be noted: HepG2 CIS-FACTORIAL PAX6 reporter transcription, RNA readout; actives raise or lower the signal. A digest of the protocol:
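Multiplexed cis-reporter HepG2 system; 24 h treatment; reporter mRNA read by RT-PCR/CE fluorescence; bidirectional fit vs DMSO.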

Assay [3] is described as follows: ATG_PXRE_CIS: Attagene CIS-FACTORIAL HepG2 Assay for human Pregnane X Receptor Element (PXRE) (AID 2282957). To be noted: HepG2 Attagene CIS-FACTORIAL PXRE reporter, mRNA; actives raise or lower the signal. The essentials: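 HepG2 cells transiently transfected with cis-element-driven multiplexed reporter units; after 24 h chemical exposure, reporter mRNA measured by RT-PCR, 6-FAM labelling, HpaI digestion and capillary electrophoresis. Bidirectional fitting relative to DMSO.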

A short description of assay [4]: ATG_PPRE_CIS: Attagene CIS-FACTORIAL HepG2 Assay for human Peroxisome Proliferator-activated Response Element (PPRE) (AID 2282958). To be noted: HepG2 PPRE cis-element reporter, Attagene transcription factor profiling; actives raise or lower the signal. A digest of the protocol:
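HepG2 cells are transiently transfected with multiplexed cis-promoter reporter units to report endogenous PPAR activity. After 24 h dosing, reporter mRNA is read by RT-PCR and capillary electrophoresis. Fitting is bidirectional against DMSO.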

The nature of assay [5]: ATG_RORE_CIS: Attagene CIS-FACTORIAL HepG2 Assay for human RAR-related Orphan Receptor Element (RORE) (AID 2282959). To be noted: HepG2 Attagene cis-factorial RORE reporter, mRNA; actives raise or lower the signal. The essentials: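 HepG2 cells carrying transiently transfected cis-regulated reporter units; RORE-driven reporter mRNA quantified 24 h post-dosing by RT-PCR, 6-FAM primer extension, HpaI digestion and capillary electrophoresis. Bidirectional fit versus DMSO.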

Assay [6] can be described thus: ATG_Sox_CIS: Attagene CIS-FACTORIAL HepG2 Assay for human SRY-box transcription factor (SOX) (AID 2282960). The note with it: HepG2 Attagene cis-factorial SOX reporter, mRNA; actives raise or lower the signal. A digest of the protocol:
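HepG2 cells transiently transfected with multiple cis-regulated reporter units, then dosed for 24 h. Reporter mRNA quantified by RT-PCR, fluorescent labelling, HpaI digestion and capillary electrophoresis; bidirectional fit versus DMSO.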

The target of assay [7] is Transcription factor Sp1 (Homo sapiens) (UniProt P08047). Nature of the assay: ATG_Sp1_CIS: Attagene CIS-FACTORIAL HepG2 Assay for human Specificity Protein 1 (Sp1) (AID 2282961). The note with it: HepG2 Sp1 cis-reporter transcription, actives raise or lower the signal. The essentials:
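HepG2 cells transiently transfected with multiplexed cis-regulated reporter constructs, chemical exposure 24 h. Reporter mRNA quantified by RT-PCR with capillary electrophoresis; bidirectional fit relative to DMSO.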

The nature of assay [8]: ATG_SREBP_CIS: Attagene CIS-FACTORIAL HepG2 Assay for human Sterol Regulatory Element Binding (SREBP) (AID 2282962). The note with it: HepG2 Attagene cis-factorial SREBP reporter, mRNA; actives raise or lower the signal. The essentials: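 mRNA induction of transfected cis-promoter reporters in HepG2 cells, 24 h post-dose. Detection: RT-PCR with 6-FAM-labelled products, HpaI digest, capillary electrophoresis. DMSO served as negative control and baseline.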

Assay [9] concerns the target Signal transducer and activator of transcription 3 (Homo sapiens) (UniProt P40763). Nature of the assay: ATG_STAT3_CIS: Attagene CIS-FACTORIAL HepG2 Assay for human Signal Transducer and Activator of Transcription 3 (STAT3) (AID 2282963). To be noted: HepG2, Attagene cis-factorial STAT3 reporter transcription; actives raise or lower the signal. The essentials:
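HepG2 cells transiently transfected with multiple cis-element-driven reporter units report endogenous transcription factor activity. After 24 h compound exposure, reporter mRNA is measured by RT-PCR, 6-FAM labelling, HpaI digestion and capillary electrophoresis. Fitted bidirectionally versus DMSO.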

Assay [10] can be described thus: ATG_TA_CIS: Attagene CIS-FACTORIAL HepG2 Assay for human TA Basal Promoter (AID 2282964). The note with it: HepG2 Attagene CIS-factorial TA basal promoter reporter; actives raise or lower the signal. A digest of the protocol:
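Fluorescence from labelled RT-PCR reporter fragments, separated by capillary electrophoresis, gives the signal. Cells: HepG2 transiently carrying multiple reporter units, 24 h chemical dosing. Gain or loss relative to DMSO.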

The nature of assay [11]: ATG_TCF_b_cat_CIS: Attagene CIS-FACTORIAL HepG2 Assay for human T-Cell-Factor with beta-catenin (TCF/b-cat) (AID 2282965). To be noted: HepG2 TCF/beta-catenin cis-reporter transcription, actives raise or lower the signal. A digest of the protocol:
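HepG2, transient MRTU transfection, cis-element-driven reporters (endogenous TFs). 24 h compound exposure. Readout: reporter mRNA by RT-PCR + 6-FAM primer extension, HpaI digest, capillary electrophoresis. Gain/loss fit vs DMSO baseline.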

Assay [12] in a line: ATG_TAL_CIS: Attagene CIS-FACTORIAL HepG2 Assay for human TAL Basal Promoter (AID 2282966).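 Note: background control endpoint measuring basal TAL promoter reporter mRNA not a specific factor.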 To be noted: HepG2 Attagene cis-factorial TAL promoter reporter; actives raise or lower the signal. The essentials:
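HepG2 cells transiently transfected with multiplexed cis-promoter reporter units, dosed 24 h. Reporter mRNA quantified by RT-PCR, 6-FAM labelling, HpaI digestion and capillary electrophoresis; TAL basal promoter serves as background control, fitted bidirectionally versus DMSO.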

Assay [13] in a line: ATG_TGFb_CIS: Attagene CIS-FACTORIAL HepG2 Assay for human Transforming Growth Factor (TGF) (AID 2282967). To be noted: HepG2 Attagene CIS TGFb reporter, mRNA transcription; actives raise or lower the signal. A digest of the protocol: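 Bidirectional fitting relative to DMSO gave the endpoint. Underlying data: reporter mRNA from HepG2 cells carrying transiently transfected cis-regulated reporter constructs, harvested 24 h after dosing and analyzed by RT-PCR and capillary electrophoresis.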

A short description of assay [14]: ATG_VDRE_CIS: Attagene CIS-FACTORIAL HepG2 Assay for human Vitamin D Receptor Element (VDRE) (AID 2282968). To be noted: HepG2 VDRE cis-reporter transcription, actives raise or lower the signal. The essentials:
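Transiently transfected HepG2 cells carrying cis-regulated reporter transcription units were exposed for 24 h. Reporter mRNA was measured by RT-PCR with fluorescent labelling and capillary electrophoresis, and fitted in both directions against DMSO.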

Assay [15] addresses Estrogen receptor (Homo sapiens) (UniProt P03372). Nature of the assay: ATG_ERa_TRANS: Attagene TRANS-FACTORIAL HepG2 Assay for human Estrogen Receptor alpha (ERa) (AID 2282970; active = hit-call score of the fitted dose curve at least 0.9, where 1 is the maximum). To be noted: HepG2 Attagene TRANS ERa GAL4 reporter, mRNA. The essentials: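 HepG2 cells transiently transfected with multiplexed GAL4-UAS reporter units read out chimeric NR-Gal4 activity. After 24 h compound exposure, reporter mRNA was quantified by RT-PCR, 6-FAM labeling, HpaI digestion and capillary electrophoresis, relative to DMSO.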

In assay [16] the target is X-box-binding protein 1 (Homo sapiens) (UniProt P17861). Nature of the assay: ATG_Xbp1_CIS: Attagene CIS-FACTORIAL HepG2 Assay for human X-box Binding Protein 1 (XBP1) (AID 2282972). The note with it: HepG2 XBP1 cis-element reporter, Attagene multiplex; actives raise or lower the signal. The essentials: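 Fluorescence-labelled cDNA fragments from reporter transcripts, separated by capillary electrophoresis, give the signal. Source: HepG2 cells transfected with promoter-driven reporter units, harvested 24 h post-dose. DMSO served as reference for bidirectional curve fitting.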
Chain of X-box-binding protein 1 (Homo sapiens) (P17861 whole entry, looked up, the tested form may be a part): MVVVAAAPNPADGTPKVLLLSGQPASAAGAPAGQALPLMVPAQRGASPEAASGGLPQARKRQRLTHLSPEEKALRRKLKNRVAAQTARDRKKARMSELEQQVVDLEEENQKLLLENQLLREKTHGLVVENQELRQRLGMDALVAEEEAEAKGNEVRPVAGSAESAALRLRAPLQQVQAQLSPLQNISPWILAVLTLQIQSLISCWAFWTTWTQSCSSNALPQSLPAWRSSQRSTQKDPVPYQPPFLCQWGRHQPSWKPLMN

Assay [17] addresses Steroid hormone receptor ERR1 (Homo sapiens) (UniProt P11474). Description: ATG_ERRa_TRANS: Attagene TRANS-FACTORIAL HepG2 Assay for human Estrogen-Related Receptor alpha (ERRa) (AID 2282971; active = hit-call score of the fitted dose curve at least 0.9, where 1 is the maximum). The note with it: HepG2 Attagene TRANS reporter, ERRa transactivation. A digest of the protocol: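 HepG2 cells transiently transfected with GAL4-UAS reporter units and chimeric NR-Gal4 constructs; after 24 hour compound incubation, reporter mRNA quantified by RT-PCR, fluorescent labelling and capillary electrophoresis, gain of signal versus DMSO.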

Assay [18] deals with Nuclear receptor subfamily 1 group I member 3 (Homo sapiens) (UniProt Q14994). Description: ATG_CAR_TRANS: Attagene TRANS-FACTORIAL HepG2 Assay for human Constitutive Androstane Receptor (CAR) (AID 2282969; active = hit-call score of the fitted dose curve at least 0.9, where 1 is the maximum;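 note: activators raise reporter mRNA above DMSO so AC50 marks induction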). The note with it: HepG2 Attagene TRANS-FACTORIAL CAR reporter. A digest of the protocol: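 HepG2 cells transiently transfected with GAL4-UAS reporter units; TRANS format reads activity of exogenous chimeric NR-Gal4 protein. After 24 h dosing, reporter mRNA quantified by RT-PCR, 6-FAM labelling and capillary electrophoresis; gain of signal fitted against DMSO.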
Chain of Nuclear receptor subfamily 1 group I member 3 (Homo sapiens) (Q14994 whole entry, looked up, the tested form may be a part): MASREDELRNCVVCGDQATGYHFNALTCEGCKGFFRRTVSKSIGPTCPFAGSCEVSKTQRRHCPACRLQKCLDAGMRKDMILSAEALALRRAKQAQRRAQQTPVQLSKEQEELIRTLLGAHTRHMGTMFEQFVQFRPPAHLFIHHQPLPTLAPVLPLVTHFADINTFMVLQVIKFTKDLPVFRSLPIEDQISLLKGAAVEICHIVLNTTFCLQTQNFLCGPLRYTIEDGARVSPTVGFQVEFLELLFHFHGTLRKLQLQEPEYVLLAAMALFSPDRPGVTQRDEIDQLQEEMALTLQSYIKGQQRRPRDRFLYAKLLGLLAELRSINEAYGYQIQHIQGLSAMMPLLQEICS

Assay [19] can be described thus: ATG_M_19_TRANS: Attagene TRANS-FACTORIAL HepG2 Assay for M19 Transcription Factor (Internal Marker) (AID 2282974; active = hit-call score of the fitted dose curve at least 0.9, where 1 is the maximum). The note with it: HepG2 Attagene TRANS-FACTORIAL M19 internal marker reporter. The essentials: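 HepG2 transiently transfected with GAL4-UAS multiplex reporter constructs, exposed 24 h; reporter RNA quantified by RT-PCR, 6-FAM labeling, HpaI digestion and capillary electrophoresis; internal background marker fitted upward versus DMSO.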

Results filed as inconclusive are left out. Active and inactive are the calls of the source. Rule for the calls, unless noted: active = hit-call score of the fitted dose curve at least 0.9, where 1 is the maximum; inactive = score below 0.9.

Chain of Signal transducer and activator of transcription 3 (Homo sapiens) (P40763 whole entry, looked up): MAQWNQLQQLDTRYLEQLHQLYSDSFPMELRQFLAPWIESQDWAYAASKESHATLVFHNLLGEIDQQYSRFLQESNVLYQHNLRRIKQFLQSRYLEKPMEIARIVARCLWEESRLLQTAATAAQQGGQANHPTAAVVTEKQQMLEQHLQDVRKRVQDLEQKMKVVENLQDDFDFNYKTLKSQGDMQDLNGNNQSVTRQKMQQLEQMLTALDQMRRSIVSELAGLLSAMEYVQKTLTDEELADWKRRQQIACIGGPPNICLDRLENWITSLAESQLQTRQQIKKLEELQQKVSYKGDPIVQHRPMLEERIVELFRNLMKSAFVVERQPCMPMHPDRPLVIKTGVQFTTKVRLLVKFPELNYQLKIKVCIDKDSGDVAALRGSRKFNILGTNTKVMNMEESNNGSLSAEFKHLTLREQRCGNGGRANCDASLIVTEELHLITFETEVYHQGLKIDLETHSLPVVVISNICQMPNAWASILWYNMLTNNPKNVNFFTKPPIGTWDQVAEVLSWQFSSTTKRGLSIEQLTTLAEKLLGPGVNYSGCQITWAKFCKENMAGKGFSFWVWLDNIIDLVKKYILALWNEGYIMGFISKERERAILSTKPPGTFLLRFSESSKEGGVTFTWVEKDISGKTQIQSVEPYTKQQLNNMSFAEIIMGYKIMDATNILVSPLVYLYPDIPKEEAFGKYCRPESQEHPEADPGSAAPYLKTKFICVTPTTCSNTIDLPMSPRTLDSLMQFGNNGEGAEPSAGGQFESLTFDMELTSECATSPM
Chain of Estrogen receptor (Homo sapiens) (P03372 whole entry, looked up, the tested form may be a part): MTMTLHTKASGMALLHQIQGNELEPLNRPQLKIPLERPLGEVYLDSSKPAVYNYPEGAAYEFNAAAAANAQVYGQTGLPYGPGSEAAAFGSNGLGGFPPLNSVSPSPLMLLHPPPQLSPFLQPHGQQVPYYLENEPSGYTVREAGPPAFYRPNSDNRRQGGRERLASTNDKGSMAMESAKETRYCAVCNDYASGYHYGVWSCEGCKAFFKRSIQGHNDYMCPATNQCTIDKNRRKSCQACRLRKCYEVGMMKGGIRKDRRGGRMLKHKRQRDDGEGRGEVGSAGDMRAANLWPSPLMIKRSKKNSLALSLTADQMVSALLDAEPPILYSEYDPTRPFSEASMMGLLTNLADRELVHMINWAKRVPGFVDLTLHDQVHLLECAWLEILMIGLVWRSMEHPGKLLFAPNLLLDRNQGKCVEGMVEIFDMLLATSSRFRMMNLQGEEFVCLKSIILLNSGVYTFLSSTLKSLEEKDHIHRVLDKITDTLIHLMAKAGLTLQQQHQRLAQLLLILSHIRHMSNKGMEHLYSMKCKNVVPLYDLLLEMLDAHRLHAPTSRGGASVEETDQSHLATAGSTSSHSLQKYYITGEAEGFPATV
Chain of Paired box protein Pax-6 (Homo sapiens) (P26367 whole entry, looked up): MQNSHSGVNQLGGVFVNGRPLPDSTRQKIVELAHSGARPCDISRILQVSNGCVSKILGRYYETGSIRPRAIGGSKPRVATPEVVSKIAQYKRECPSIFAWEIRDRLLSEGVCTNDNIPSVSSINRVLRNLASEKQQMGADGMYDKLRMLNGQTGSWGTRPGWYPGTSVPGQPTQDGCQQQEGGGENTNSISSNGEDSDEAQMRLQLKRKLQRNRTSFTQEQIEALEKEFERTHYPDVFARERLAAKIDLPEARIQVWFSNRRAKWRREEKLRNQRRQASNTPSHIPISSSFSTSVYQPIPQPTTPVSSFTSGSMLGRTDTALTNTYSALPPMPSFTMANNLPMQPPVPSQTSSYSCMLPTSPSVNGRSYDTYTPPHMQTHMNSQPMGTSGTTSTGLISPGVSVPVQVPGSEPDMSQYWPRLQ
Chain of Transcription factor Sp1 (Homo sapiens) (P08047 whole entry, looked up): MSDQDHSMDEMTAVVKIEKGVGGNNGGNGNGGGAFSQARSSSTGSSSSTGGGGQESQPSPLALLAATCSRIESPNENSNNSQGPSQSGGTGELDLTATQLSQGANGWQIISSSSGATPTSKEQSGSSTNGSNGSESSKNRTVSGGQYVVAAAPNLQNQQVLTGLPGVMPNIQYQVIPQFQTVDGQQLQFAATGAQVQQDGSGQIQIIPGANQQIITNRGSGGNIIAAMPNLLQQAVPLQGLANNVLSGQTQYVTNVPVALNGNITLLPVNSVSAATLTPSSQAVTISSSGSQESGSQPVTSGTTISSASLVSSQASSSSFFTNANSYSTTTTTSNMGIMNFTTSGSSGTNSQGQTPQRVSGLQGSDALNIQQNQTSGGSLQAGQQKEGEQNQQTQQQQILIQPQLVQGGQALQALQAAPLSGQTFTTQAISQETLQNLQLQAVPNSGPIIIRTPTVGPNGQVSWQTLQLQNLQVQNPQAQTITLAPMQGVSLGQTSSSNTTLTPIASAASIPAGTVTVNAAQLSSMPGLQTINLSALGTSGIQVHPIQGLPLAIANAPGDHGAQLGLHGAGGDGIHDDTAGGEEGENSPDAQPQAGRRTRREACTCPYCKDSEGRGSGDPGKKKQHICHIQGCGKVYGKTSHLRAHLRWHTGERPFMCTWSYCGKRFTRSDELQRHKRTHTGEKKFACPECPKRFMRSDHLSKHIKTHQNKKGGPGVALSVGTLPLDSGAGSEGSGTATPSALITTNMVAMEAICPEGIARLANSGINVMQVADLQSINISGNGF
Chain of Steroid hormone receptor ERR1 (Homo sapiens) (P11474 whole entry, looked up, the tested form may be a part): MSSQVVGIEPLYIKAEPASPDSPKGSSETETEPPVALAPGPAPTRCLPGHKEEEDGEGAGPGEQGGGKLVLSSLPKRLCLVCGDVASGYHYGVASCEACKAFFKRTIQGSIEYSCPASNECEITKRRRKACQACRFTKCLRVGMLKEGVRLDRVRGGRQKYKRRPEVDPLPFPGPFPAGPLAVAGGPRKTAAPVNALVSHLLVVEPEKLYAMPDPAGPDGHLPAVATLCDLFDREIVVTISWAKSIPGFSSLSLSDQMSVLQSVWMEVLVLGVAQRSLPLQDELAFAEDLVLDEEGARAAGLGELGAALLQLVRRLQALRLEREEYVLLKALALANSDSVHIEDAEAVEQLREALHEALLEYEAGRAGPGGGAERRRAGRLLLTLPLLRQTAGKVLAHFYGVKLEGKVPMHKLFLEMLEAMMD

Regarding `O=P(O)(O)CCCl`, the result in [1], in assay [2], in assay [3], in assay [4], in assay [5] and in assay [6] was inactive. The outcome in assay [7], in [8], in [9], in assay [10], in assay [11] and in assay [12] was inactive. For the same molecule, the call in assay [13], in assay [14], in assay [15] and in assay [16] was inactive.

Turning to `CCCCC(C#N)(Cn1cncn1)c1ccc(Cl)cc1` (stereo not given), the result in assay [1], in [2], in [4], in assay [5], in assay [6] and in assay [7] was inactive. For the same molecule, the result in [9], in assay [10], in [11], in assay [12], in [13] and in assay [15] was inactive. Further, the outcome in [17] and in [16] was inactive. The figures for the AC50 in assay [3] and in assay [8] were 13.8 µM (active) and 12.6 µM (active), respectively.

For `COC(=O)c1c(C(F)F)nc(C(F)(F)F)c(C2=NCCS2)c1CC(C)C`, the AC50 in [1] is 0.876 µM (active); in [3] it was 0.123 µM (active); in assay [4], 50 µM (active); in assay [5], 26.8 µM (active); in [14] it was 0.879 µM (active); in assay [15] it was 19.6 µM (active). Further, the result in assay [2], in assay [6], in assay [7], in assay [8], in assay [9] and in [10] was inactive. Moreover, the molecule was classed as inactive in [11], in [12], in assay [13], in [18], in [17] and in [16]. Besides, in assay [19], the molecule was called inactive.

Take `Clc1nc(Cl)nc(Nc2ccccc2Cl)n1`: the outcome in assay [1], in assay [2], in assay [5], in assay [6], in assay [7] and in [8] was inactive. The call in assay [9], in [10], in [11], in [12], in assay [13] and in assay [14] was inactive. The outcome in assay [16] and in [19] was inactive. For the same molecule, the AC50 was 39.7 µM (active) in assay [3] and 18.7 µM (active) in assay [4].

As to `CO/N=C(/C1=NOCCO1)c1ccccc1Oc1ncnc(Oc2ccccc2Cl)c1F`, the AC50 in assay [1] is 5.03 µM (active); in [2], 9.47 µM (active); in assay [3], 0.483 µM (active); in assay [8], 1.25 µM (active); in [16] it was 0.574 µM (active). Besides, the molecule was classed as inactive in assay [4], in assay [5], in [6], in assay [7], in [9] and in assay [10]. Besides, the call in [11], in [12], in [13], in assay [15] and in [19] was inactive.

For the molecule `CCCCC(O)(Cn1cncn1)c1ccc(Cl)cc1Cl` (stereo not given), the outcome in assay [1], in assay [4], in [6], in [7], in assay [8] and in assay [11] was inactive. For the same molecule, the molecule was classed as inactive in assay [12], in assay [13] and in [16]. Besides, the half-maximal activity concentration (AC50) was 31 µM (active) in [2]; 13 µM (active) in assay [3]; 24.7 µM (active) in assay [5]; 50 µM (active) in [9]; 65 µM (active) in assay [10]; 23.6 µM (active) in assay [14]. The AC50 in assay [15] was 16.9 µM (active).

With `CCCC(=NOCC)C1=C(O)CC(CC(C)SCC)CC1=O` (stereo not given), the outcome in [1], in assay [2], in [4], in assay [5], in assay [6] and in assay [7] was inactive. Moreover, the call in assay [8], in assay [9], in [10], in assay [11], in assay [12] and in [13] was inactive. Further, the molecule was classed as inactive in assay [15], in assay [16] and in assay [19]. For the same molecule, the concentration at half-maximal activity (AC50) in [3] was 29.5 µM (active).
